# PI5P4Ka inh: inhibitors of human PI5P4K alpha; P48426; PI5P4Kalpha enzyme, ADP-Glo luminescence, 60 min; stronger effect = lower value; max response, %; 330,000 tested, 1.2% active; AID 652105; active = max response of -50% or lower; inconclusive = between -30% and -50%; inactive = -30% or higher; note: value at the top dose of about 77 µM; % is set by controls: 0 for no effect and ±100 for the full control effect
# Target sequence (P48426 whole entry, looked up): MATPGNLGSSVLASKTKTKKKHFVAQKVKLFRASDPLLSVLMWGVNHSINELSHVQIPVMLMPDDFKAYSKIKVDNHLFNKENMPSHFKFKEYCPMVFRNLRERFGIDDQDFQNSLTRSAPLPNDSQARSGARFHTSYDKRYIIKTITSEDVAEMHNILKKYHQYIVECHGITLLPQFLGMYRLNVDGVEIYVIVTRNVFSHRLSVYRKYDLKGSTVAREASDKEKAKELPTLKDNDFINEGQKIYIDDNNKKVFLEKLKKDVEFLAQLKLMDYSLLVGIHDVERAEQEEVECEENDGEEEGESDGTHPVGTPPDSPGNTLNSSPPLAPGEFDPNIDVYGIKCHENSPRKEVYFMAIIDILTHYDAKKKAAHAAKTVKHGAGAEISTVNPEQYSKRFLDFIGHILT
#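 Single end-point luminescence (ADP-Glo) quantified ADP from PI5P4Kalpha turnover; ATP 5 microM final, 1 h at RT, 0.1% CHAPS and 0.28 mM EGTA in HEPES pH 7.4.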
# L3MBTL1 inh: blocks human L3MBTL1; Q9Y468; AlphaScreen L3MBTL1–H3K9me1 peptide binding; Potency, µM (top dose mostly 57.1 µM), inactives show at the top dose activity, negative = inhibition, actives largely listed as inhibitors; 230,000 tested, 0.66% active; AID 485360; note: potency is the fitted concentration of half-maximal effect; % is set by controls: 0 for no effect and ±100 for the full control effect; nearly all actives have a fitted effect of over 60% in size
#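 L3MBTL1 (50 nM) pre-complexed 30 min with biotinylated H3(1-15)K9me1 peptide (75 nM), then compounds added for 30 min at room temperature; AlphaScreen streptavidin donor/nickel chelate acceptor beads (10 ug/mL final) read after 30 min dark incubation.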
# G9a block: blocks human histone lysine methyltransferase G9a. Q96KQ7. G9a H3K9 monomethylation, AlphaScreen, 2 h. Potency, µM (titrated, usually from 102 µM), without a hit: top-dose activity, negative = inhibition, usual class: inhibitors. 350,000 tested, 8.8% active; note: potency is the fitted concentration of half-maximal effect; % is set by controls: 0 for no effect and ±100 for the full control effect; nearly all actives have a fitted effect of over 75% in size
# Target sequence (Q96KQ7 913-1193 limits assumed): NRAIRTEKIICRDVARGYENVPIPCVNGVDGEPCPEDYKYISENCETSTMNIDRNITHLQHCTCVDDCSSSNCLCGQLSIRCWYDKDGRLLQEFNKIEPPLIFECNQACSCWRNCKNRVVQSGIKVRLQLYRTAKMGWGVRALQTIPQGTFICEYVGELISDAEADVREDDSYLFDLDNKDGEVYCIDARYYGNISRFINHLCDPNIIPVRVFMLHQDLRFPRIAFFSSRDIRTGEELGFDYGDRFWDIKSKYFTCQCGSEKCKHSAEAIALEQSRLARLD
#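 Using a bead-based AlphaScreen, monomethylated H3K9 product from 2 h room-temperature reactions (G9a 20 nM, peptide 500 nM, SAM 20 uM) was detected with 0.5 ug/mL rabbit anti-H3K9me1 antibody.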
# JMJD2A Tudor inh: inhibitors of human JMJD2A Tudor domain. O75164. AlphaScreen JMJD2A-Tudor / H3K4me3 peptide binding. Potency, µM (doses to about 114 µM), inactives show at the top dose activity change, negative = inhibition, hits mostly inhibitors. 390,000 tested, 4.4% active; note: potency is the fitted concentration of half-maximal effect; % is set by controls: 0 for no effect and ±100 for the full control effect; nearly all actives have a fitted effect of over 50% in size
# HP1b chromo inh: blocks HP1-beta chromodomain binding to methylated histone tails; 390,000 tested, 0.56% active; Potency, µM (titrated, usually from 114 µM), for inactives: top-dose activity change, negative = inhibition, actives largely listed as inhibitors; P83916; AlphaScreen HP1-beta / biotin-H3K9me3 peptide binding; note: potency is the fitted concentration of half-maximal effect; nearly all actives have a fitted effect of over 70% in size
#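 AlphaScreen: HP1-beta (50 nM) preformed 30 min with biotin-H3(1-18)K9me3 peptide (50 nM) in PBS pH 7.4, 0.01% Tween-20. Compound added for 30 min at RT, then streptavidin donor/nickel chelate acceptor beads (10 ug/mL) for 30 min.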
# BAZ2B inh: blocks human BAZ2B | Potency, µM (highest dose often 114 µM), inactives show at the top dose activity change, negative = inhibition, hits mostly inhibitors | Q9UIF8 | AlphaScreen BAZ2B-H3K14Ac peptide displacement | 360,000 tested, 4.4% active | AID 504333; note: potency is the fitted concentration of half-maximal effect; % is set by controls: 0 for no effect and ±100 for the full control effect; nearly all actives have a fitted effect of over 60% in size
#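 In this displacement format the biotinylated H3(5-23) peptide acetylated at Lys14 serves as ligand at 50 nM, with BAZ2B at 50 nM in PBS pH 7.4 containing 0.01% Tween-20. Donor and acceptor beads are 10 ug/mL final.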
# Starred values were filed as active, the others as inactive; u = inconclusive; x = not tested or not shown; [ ] = another dose, or the depositor's remark. A selection: hits, their analogues and other compounds. The true share with any hit is near 11%. Unless noted, calls come from the whole dose curve; as a rule, active = well fitted inhibition curve with a large enough effect; inconclusive = small, poorly fitted or top-dose-only effect; inactive = no such curve, though single readings can be large or run the other way.
SMILES,PI5P4Ka inh,L3MBTL1 inh,G9a block,JMJD2A Tudor inh,HP1b chromo inh,BAZ2B inh
Cc1cc(S(=O)(=O)NC2CCCCC2)ccc1-n1cnnn1,-6,4%,x,8%,18%,-12%
Cc1c(NS(=O)(=O)c2ccccc2)cc(Cl)c(O)c1C,-16,-4%,u,89µM*,u,-9%
Clc1ccccc1OCCCCn1ccnc1,x,-7%,4%[59 µM],-23%,11%,-4%
NC(=O)c1c(NC(=O)CCCC(=O)O)sc2c1CCCCCC2,-18,-16%,50µM*,-31%[57.1 µM],u,2%
Cc1ccc(-n2nc(CO)c(C(=O)NC(C)CCCc3ccccc3)n2)cc1C (stereo not given),x,x,7%[59 µM],-13%,45%,-2%
O=C(CCc1ccccc1)NNC(=S)NCCc1ccccc1,0,x,-11%,-16%,u,-10%
Cc1ccccc1NC(=O)Nc1cccs1,-22,u,u,-26%,7%,-36%
CN1C(=O)/C(=C2/C=CC=CN2C)OC1=S,1,-10%,32µM*,-17%[57.1 µM],u,-11%
Cc1cc(OCCOCCN(C)C)ccc1Cl,9,6%,u,28µM*,u,u
COc1ccccc1/C=C(/C(=O)OCC(=O)Nc1ccccc1C)c1ccccc1,4,-10%,u,-18%,29%,-5%
CCCC1CCC(c2ccc(C(N)=O)cc2)CC1 (stereo not given),16,1%,27%,-2%,4%,-5%
CCOc1cc(C(=S)N2CCCCC2)ccc1OS(=O)(=O)c1ccc(Cl)cc1,x,u,-14%,-17%,14%,-2%
C[C@@H]1NC(=O)c2cc([N+](=O)[O-])cc(I)c2NCC[C@@H](C(N)=O)NC(=O)[C@H](CC(N)=O)NC1=O,6,2%,22µM*,-31%,23%,-33%
NC(=O)[C@@H]1CCCNc2c(I)cc([N+](=O)[O-])cc2C(=O)N[C@@H](CCCN=C(N)N)C(=O)N[C@@H](CCCN=C(N)N)C(=O)N1,x,1%,14µM*,x,x,-35%
O=c1c2ccc(Cl)cc2[nH]c(=S)n1CCCN1CCOCC1,-9,7%,45µM*,u,15%,-30%
CCCCCSc1nnc2c(n1)OC(c1cccn1C)N(C(C)=O)c1ccccc1-2 (stereo not given),1,-9%,u,28µM*,u,u
CCOCCn1c(=NC(=O)c2cc(Cl)sc2Cl)sc2cc(S(N)(=O)=O)ccc21,x,6%,8%[59 µM],x,x,-2%
CC(=O)c1c(C)[nH]c(C(=O)Nc2nccs2)c1C,1,x,8%,22µM*,-10%,u
O=C(NCc1n[nH]c(=S)n1-c1ccc(Br)cc1)c1ccc(S(=O)(=O)N2CCOCC2)cc1,-3,x,3.2µM*,u,28%,-5%
O=C(/C=C/c1ccccc1Cl)c1ccc(O)cc1,-54*,-8%,-12%,-18%,-38%,-23%
CCC(Sc1ccc2nnc(-c3ccc(F)cc3)n2n1)C(=O)O (stereo not given),x,-1%,u,u,-14%,-6%
Cc1ccccc1OCc1nc2c3cnn(-c4cccc(F)c4)c3ncn2n1,x,x,-4%[59 µM],1%,34%,0%
Cc1c(C)n(C)c2ccc(C(=O)N3CCN(c4ccccn4)CC3)cc12,6,x,u,u,-17%,u
CC(=O)c1cccc(NC2c3ccccc3C(=O)N2Cc2ccco2)c1 (stereo not given),1,-1%,-6%,-23%,48%,-24%
O=c1c2c3c(sc2nnn1Cc1ccc(Br)cc1)CCCC3,x,x,64%[59 µM],15%,46%,22%
SMILES,PI5P4Ka inh,L3MBTL1 inh,G9a block,JMJD2A Tudor inh,HP1b chromo inh,BAZ2B inh
CN(Cc1ccccc1)C(=O)[C@H]1CCC(=O)N1Cc1ccco1,2,x,45µM*,-5%,43%,-22%
Cc1ccc(NS(=O)(=O)c2ccc(Cl)nc2)c(C)c1,10,1%,-5%,-9%,21%,-1%
Cn1sccc1=O,u,0%,1.8µM*,-20%,42%,-11%
CCCCN(CC)C(=O)Cn1cc2c(n1)-c1c(oc(C(=O)N3CCCC3)c1C)CC2,x,x,u,-26%,-2%,u
CCOC(=O)c1c(C)[nH]c(CCC(=O)Nc2ccc(Cl)cc2C)c1C,x,x,7%[59 µM],-8%,21%[57 µM],3%
CCOc1ccccc1C(=O)N(Cc1cccs1)c1ccc(Cl)cc1,x,x,22%[59 µM],29%,88%,34%
Cc1[nH]nc2c1C(c1ccc(-c3ccccc3C#N)o1)C(C#N)=C(N)O2 (stereo not given),x,-9%,20µM*,u,7%,-35%
COc1ccc2[nH]c(C)c(CCNC(=S)Nc3ccc(F)cc3)c2c1,9,x,56µM*,u,-8%,x
CC(=O)N1CCN(c2ccc(NS(=O)(=O)c3ccc4c(c3)CC(=O)N4)cc2)CC1,x,x,x,126µM*,x,x
CCOc1ccc(CNC(=O)Cn2c(=O)c3cccn3c3ccc(F)cc32)cc1OC,x,x,0%[59 µM],-26%,-7%,-6%
Cc1cc(=O)[nH]c(NN=C2CCC(C(C)(C)C)CC2)n1 (stereo not given),4,0%,32µM*,-16%,48%,6%
O=C(C[n+]1ccccc1)N/N=C/c1cc(Br)ccc1F,1,-22%,-3%[12.7 µM],u,28%,71µM*
COc1ccc(CNCCC(c2ccc(OC(C)C)cc2)c2ccccc2OC)cc1 (stereo not given),2,x,-6%[2.33 µM],-31%,9%,u
Nc1nnc(CC(=O)N/N=C/c2cc([N+](=O)[O-])cc(Br)c2O)s1,u,u,22µM*,79µM*,-14%,50µM*
CC1(C(=O)O)Sc2[nH]c(=O)sc2C2c3ccccc3OC(=O)C21 (stereo not given),-91*,-10%,u,-8%,34%,u
O=C(O)C1CCCCC1C(=O)NC1C2CC3CC(C2)CC1C3 (stereo not given),4,7%,x,1%,52%,-3%
Cc1ccc(NC(=O)CCC(=O)NNS(=O)(=O)c2ccccc2)cc1C,-8,-1%,-1%[59 µM],u,u,-2%
O=C1/C(=N/n2cnnc2)c2ccccc2N1Cc1ccccc1,x,1%,u,x,x,-8%
O=C1NC(=Nc2ccc(F)cc2)CS1,7,x,32µM*,-21%,-14%,-11%
